Measured values taken from PubChem BioAssay AID977607 (Broad Institute, 2014).
About 460 (31%) of roughly 1,500 compounds were called active. Inconclusive results (about 1%) are left out.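 Rule for the calls: active = curve reaches 40% activation over neutral controls at an AC40 no higher than the top valid tested concentration; inconclusive = no clear call, values can overlap the other calls; inactive = signal moving opposite to the expected increase, and the rest.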 These entries were drawn from the full list. Entries with a potency or affinity are not part of this list.

assay: GLuc-reported insulin release enhancers, glucose-stimulated beta cells – cell-based, INS-1E, Gaussia luciferase, luminescence, cherry-pick, set 2, dose response (AID 977607); conditions: INS-1E GLuc insulin secretion reporter, 2-3 h, active compounds read high; at 35 µM, 100% = signal doubled over neutral wells unless noted;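 note: 0% = median of the plate neutral control wells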

Max activation, inactive:
CCSc1ccc2nnc(-c3ccc(F)cc3)n2n1 -17.1% [at 0.135 µM, 100% = signal doubled over neutral wells]
C=CCNc1sc(C(=O)C2CC2)c(N)c1C#N -24.8% [at 0.0016 µM, 100% = signal doubled over neutral wells]
COc1ccc(Nc2nc(NCc3cccs3)nc3ccsc23)cc1OC -40.6%
COCCNc1nc(NC(C)C)nc2ccsc12 -19.2% [at 0.046 µM, 100% = signal doubled over neutral wells]
Cc1cc(NC(=O)COC(=O)c2oc3c(Cl)cccc3c2C)no1 -17.9% [at 11 µM, 100% = signal doubled over neutral wells]
CCOC(=O)c1cnc2ccc(OCC)cc2c1N1CCN(c2ccccc2)CC1 -39.9%
CCCOC(=O)Nc1ccc(S(=O)(=O)Nc2ncccn2)cc1 -14.1% [at 11 µM, 100% = signal doubled over neutral wells]
O=C(c1cccc(F)c1)N1CCCc2ccccc21 -18.1% [at 0.015 µM, 100% = signal doubled over neutral wells]
CCOc1nc(Nc2ccccc2F)nc(OCC)n1 -23.2% [at 0.0016 µM, 100% = signal doubled over neutral wells]
COc1nc(Nc2ccccc2)nc(OC)n1 -12% [at 0.0016 µM, 100% = signal doubled over neutral wells]
COc1ccc(S(=O)(=O)Nc2cccc(-c3ccc4nncn4n3)c2)cc1F -16.1% [at 0.046 µM, 100% = signal doubled over neutral wells]
C=CCOc1cccc(C(=O)N2CCC(CCC(=O)NC3CC3)CC2)c1 -8.53% [at 1.2 µM, 100% = signal doubled over neutral wells]
C[C@@H]1CN([C@@H](C)CO)C(=O)c2cc(Br)cnc2O[C@H]1CN(C)C(=O)C1CC1 -19.6% [at 0.0016 µM, 100% = signal doubled over neutral wells]
NC(=O)C1CCN(c2nc(-c3ccccc3)nc3ccccc23)CC1 -15.2% [at 3.8 µM, 100% = signal doubled over neutral wells]
Cc1ccccc1Nc1c(-c2ccncc2)nc2ccc(Cl)cn12 -30.7%
CCOC(=O)c1sc2nc(-c3ccccc3)ccc2c1N -12.9%
COc1ccc(C(=O)c2ccc(OC)c(OC)c2)cc1 -16.7% [at 0.42 µM, 100% = signal doubled over neutral wells]
C[C@@H](NC(=O)C[C@@H]1C[C@@H]2c3cc(NC(=O)Nc4ccccc4F)ccc3O[C@@H]2[C@@H](CO)O1)c1ccccc1 34.4% [at 0.015 µM, 100% = signal doubled over neutral wells]
COc1ccc(-n2c(=S)[nH]c3cc(C(=O)Nc4ccc(OC)c(OC)c4)ccc3c2=O)cc1 -16.1% [at 0.0016 µM, 100% = signal doubled over neutral wells]
COc1ccc(C(=O)Nc2cccnc2Cl)cc1OC -21.1% [at 0.0016 µM, 100% = signal doubled over neutral wells]
O=S(=O)(c1ccc(-c2csc(Nc3ccc(Br)cc3)n2)cc1)N1CCCC1 -14.1% [at 0.42 µM, 100% = signal doubled over neutral wells]
O=C(Cc1csc(NC(=O)c2ccccc2)n1)NO -12.5% [at 0.42 µM, 100% = signal doubled over neutral wells]
CS(=O)(=O)N1CCCCC1c1cc(C(=O)Nc2cccc3c2CCCC3)no1 (stereo not drawn) -21.9% [at 0.0016 µM, 100% = signal doubled over neutral wells]
Cc1ccc(S(=O)(=O)NCc2csc(-c3cccs3)n2)cc1 -16% [at 0.42 µM, 100% = signal doubled over neutral wells]
COc1ccc(CCN(C)C(=O)C(CCSC)NC(=O)c2ccco2)cc1OC (stereo not drawn) 35.3%
Nc1nc(N)nc(-c2ccc(Cl)cc2)n1 24.3%
CC(C)(C)NC(=O)N1c2ccccc2Sc2ccccc21 -17.6% [at 0.42 µM, 100% = signal doubled over neutral wells]
CC(=O)c1c(C)oc2ccc(NS(=O)(=O)c3ccc(F)cc3C)cc12 -28.4%
CS(=O)(=O)c1nc(S(=O)(=O)c2ccc(Cl)cc2)c(N2CCCCCC2)s1 -34.1%
Cc1nc2ccccc2c(=O)n1CCCN1CCOCC1 -15.9% [at 0.046 µM, 100% = signal doubled over neutral wells]
COc1nc(-c2ccccc2)c2cc(C)ccc2n1 42.4% [at 1.2 µM, 100% = signal doubled over neutral wells]
Cc1ccc2c(c1)c(-c1ccccc1)nc1nncn12 -21.1% [at 1.2 µM, 100% = signal doubled over neutral wells]
CCN(CC)C(=O)n1c(Cc2ccccc2)nc2ccccc21 -14.4% [at 0.005 µM, 100% = signal doubled over neutral wells]
CCCc1cc2c(OC)ccc(O)c2c(=O)n1C -19.2% [at 0.42 µM, 100% = signal doubled over neutral wells]
CCOc1ccc(NC(=O)[C@@H](NC(=O)OCc2ccccc2)[C@@H](C)CC)cc1 -32.5% [at 11 µM, 100% = signal doubled over neutral wells]
CCCNC(=O)c1ccccc1NC(=O)COc1ccc(OC)cc1 -16% [at 11 µM, 100% = signal doubled over neutral wells]
COc1ccc(CCNC(=O)CCn2c(=O)c3ccccc3n(CC(=O)NCC3CCCO3)c2=O)cc1OC (stereo not drawn) 20.3% [at 0.135 µM, 100% = signal doubled over neutral wells]
CCN(CC)C(=O)Cn1c(=O)oc2ccccc21 -21.2%
Cc1nccn1-c1ncnc2sc3c(c12)CCCC3 -26.7% [at 0.046 µM, 100% = signal doubled over neutral wells]
CCOC(=O)N1CCN(C(=O)COc2ccccc2OC)CC1 19.9% [at 11 µM, 100% = signal doubled over neutral wells]
COc1ccc(/C=N/NS(=O)(=O)c2ccccc2)cc1OC 16.8%
COc1ccc(/C=N/NC(=O)CN(C2=NS(=O)(=O)c3ccccc32)c2ccccc2)cc1OC 23.5%
C=CCc1ccc(OCCOc2ccc(/C=N/n3cnnc3)cc2OCC)c(OC)c1 -24.1% [at 0.046 µM, 100% = signal doubled over neutral wells]
Cc1cc(C)c2c(C)nn(C3CCCCC3)c2n1 20.5%
CSc1ccc(C(=O)C2CCCN(C(=O)c3ccc4c(c3)no[n+]4[O-])C2)cc1 (stereo not drawn) -36.5%
C=CCn1cnc2scc(-c3ccc(OC)cc3)c2c1=O -14.9% [at 1.2 µM, 100% = signal doubled over neutral wells]
CCOc1ccc(-c2nc(CSc3nnc(N)s3)cs2)cc1OC 23.2%
COc1ccc(-c2nc(C(=O)O)cs2)cc1OC 28.2% [at 0.42 µM, 100% = signal doubled over neutral wells]
COc1ccc(C(=O)O/N=C(\N)c2ccc(OC)c(OC)c2)cc1 -23.3% [at 0.135 µM, 100% = signal doubled over neutral wells]
COc1ccc(CC(=O)O/N=C(\N)c2ccccc2)cc1OC -13.5% [at 0.005 µM, 100% = signal doubled over neutral wells]
CC(=O)NCCc1nc2ccccc2n1CCOc1cccc(C)c1 -27.1%
COc1ccc(OCC(=O)NNC(=O)Cn2c(=O)cnc3ccccc32)cc1 -15.3% [at 1.2 µM, 100% = signal doubled over neutral wells]
O=C(c1ccccc1)c1ccc2ccccc2n1 -22.9% [at 0.0016 µM, 100% = signal doubled over neutral wells]
O=C(Nc1ccccc1Oc1ccsc1C(=O)O)c1ccccc1F 23.2% [at 0.42 µM, 100% = signal doubled over neutral wells]
Cc1cc(C)cc(C(=O)NC(=S)Nc2ccc(-c3cc4ccccc4oc3=O)cc2)c1 14.9%
O=C(NCC1CCCO1)C1CCC(N2C(=O)c3ccccc3C2=O)CC1 (stereo not drawn) 17.8% [at 11 µM, 100% = signal doubled over neutral wells]
CN1CCN(NC(=O)c2cccc(S(=O)(=O)N3CCCCCC3)c2)CC1 33% [at 1.2 µM, 100% = signal doubled over neutral wells]
CC1CCN(C(=O)c2cccc(S(=O)(=O)N3CCN(c4ccccc4)CC3)c2)CC1 35.2% [at 0.0016 µM, 100% = signal doubled over neutral wells]
